Laboratory results published in ChEMBL document CHEMBL1961873, “Compounds: GSK PKIS; Assays: Nanosyn kinase panel” (2012).
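Further: values are mean percent inhibition of ITK from the GSK PKIS screen.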

The compounds below were run against T1, Tyrosine-protein kinase ITK/TSK (Homo sapiens) (UniProt Q08881). Details: at 1 µM.
T1 sequence (whole entry): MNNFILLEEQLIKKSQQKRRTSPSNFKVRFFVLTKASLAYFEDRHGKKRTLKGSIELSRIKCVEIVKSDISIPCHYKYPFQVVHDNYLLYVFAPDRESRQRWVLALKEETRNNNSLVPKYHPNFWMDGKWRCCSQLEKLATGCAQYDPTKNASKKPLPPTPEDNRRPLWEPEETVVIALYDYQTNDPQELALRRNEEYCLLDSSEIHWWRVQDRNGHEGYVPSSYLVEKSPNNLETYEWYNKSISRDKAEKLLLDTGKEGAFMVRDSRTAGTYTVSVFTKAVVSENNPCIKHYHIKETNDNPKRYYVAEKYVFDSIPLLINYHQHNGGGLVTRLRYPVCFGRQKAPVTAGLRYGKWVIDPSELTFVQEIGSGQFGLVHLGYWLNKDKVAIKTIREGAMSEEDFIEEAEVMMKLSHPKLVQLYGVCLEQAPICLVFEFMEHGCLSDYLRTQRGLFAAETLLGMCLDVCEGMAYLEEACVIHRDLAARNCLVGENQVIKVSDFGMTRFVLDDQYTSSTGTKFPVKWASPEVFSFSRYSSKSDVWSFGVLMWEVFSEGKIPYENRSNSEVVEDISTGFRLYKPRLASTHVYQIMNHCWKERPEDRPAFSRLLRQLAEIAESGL
Work on `N#Cc1c(NC(=O)c2cccc3ccccc23)sc2c1CCCC2` yielded an inhibition of 1.28%.
`CCn1c(-c2nonc2N)nc2cncc(C(=O)N3CCNCC3)c21` was tested, and the inhibition was 2.09%.
In the case of `NS(=O)(=O)c1cccc(-c2ccc3c(NC(=O)C4CC4)n[nH]c3c2)c1`, the inhibition is reported as 0.22%.
`CC1=C(C(=O)Nc2ccc3[nH]ncc3c2)C(c2ccc3ccccc3c2)CC(=O)N1` (stereo unspecified) showed an inhibition of 14.2%.
`Cc1nnc(-c2ccc(C)c(-c3ccc(C(=O)Nc4cccc(C#N)c4)cc3)c2)o1` was tested, and the inhibition was 0.58%.
Work on `Cc1nn(C)c2cc(N(C)c3ccnc(Nc4cccc(S(N)(=O)=O)c4)n3)ccc12` yielded an inhibition of 8.33%.
With `CS(=O)(=O)CCN(CC#N)Cc1ccc(-c2ccc3ncnc(Nc4ccc(OCc5cccc(F)c5)c(Cl)c4)c3c2)o1` the inhibition was -3.44%.
For `NC(=O)c1cccc(Nc2nccc(Nc3cccc4[nH]ncc34)n2)c1`, the inhibition was 1.1%.
In the case of `COc1cc2ncn(-c3cc(OCc4ccccc4Cl)c(C(N)=O)s3)c2cc1OC`, the inhibition is reported as 3.19%.
With `Cc1cccc(-c2n[nH]cc2-c2ccc3ncccc3n2)n1` the inhibition was 1.48%.
For `CCn1c(-c2nonc2N)nc2ccncc21`, the inhibition was 0.76%.
`COc1cc2ncn(-c3cc(OCc4ccccc4C(F)(F)F)c(C(N)=O)s3)c2cc1OC` showed an inhibition of -0.36%.
Compound `NCc1ccc(-c2nc(-c3ccc(Cl)c(O)c3)c(-c3ccncc3)[nH]2)cc1` has an inhibition of 1.29%.
Work on `CCN1CCC(CC(=O)Nc2n[nH]c3nc(-c4cccs4)c(Br)cc23)CC1` yielded an inhibition of 0.48%.
With `Nc1nc(-c2ccc3c(c2)C(=Cc2cc(Br)c(O)c(Br)c2)C(=O)N3)cs1` the inhibition was 1.31%.
Work on `COc1ccc(-c2nn3ncccc3c2-c2ccnc(Nc3ccc(Cl)c(C(F)(F)F)c3)n2)cc1` yielded an inhibition of 0.32%.
